The values below come from PubChem BioAssay.

Assay [1] can be described thus: P. berghei load reduction in hepatocytes – cell-based, HepG2, luciferase luminescence, HepG2 viability, primary screen (AID 624349).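 Note: 100% = mean of DMSO negative control wells on the same plate.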 The settings on record: P. berghei liver stage in HepG2, luciferase luminescence, concentration not given here; parasite load remaining: stronger effect = lower value; viability: measured here: HepG2 viability without parasites.
Assay [2] in a line: Wnt pathway potentiators raising nuclear beta-catenin – imaging, WNT3A-conditioned medium, mouse C2C12, NPC library, primary screen (AID 1117326; in the data active = nuclear beta-catenin stimulation mostly above about 4.2%, no sharp cut-off; inactive = mostly below about 10%). The following applies: stronger effect = higher value.
Assay [3] in a line: stimulators of insulin release from INS-1E, primary screen, cell-based, 5 mM glucose, NPC library (AID 1117329;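 active = compound raises insulin release from rat beta cells at 5 mM glucose, no numeric limit stated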). The following applies: rat INS-1E insulin secretion, at 10 µM, stronger effect = higher value.
Assay [4] is described as follows: growth inhibition of GSK3B-pretreated HCT116 cells – cell-based, CellTiter-Glo, 0.2 to 20 µM (AID 1117336;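 active = compounds lowering colon cancer cell viability after pretreatment blocking the GSK3B kinase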). The following applies: HCT116 viability after GSK3B inhibitor, at 20 µM, stronger effect = higher value. In general terms: Cellular ATP, detected with luciferase, serves as a proxy for viable cell number.
The nature of assay [5]: inhibition of endothelial tube formation, primary screen, imaging, VEGF stimulated, CD31 staining, tube area, NPC library (AID 1117340;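 active = compound that reduces growth-factor-driven endothelial tube area in a mixed cell culture, no cutoff stated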). The following applies: VEGF-stimulated ADSC/ECFC co-culture, at 10 µM, stronger effect = higher value.
The nature of assay [6]: GLP1 release stimulators, primary, NCI-H716, NPC library (AID 1117341;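 active = compound raises GLP1 secretion from the human gut endocrine cells, with no numeric limit stated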). The following applies: NCI-H716 cells, at 10 µM, stronger effect = higher value.
Assay [7] can be described thus: HCT116 colon cancer cell growth inhibition, primary screen, CellTiter-Glo luminescence, NPC library (AID 1117342;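 active = compounds that lower survival of HCT116 colon cancer cells in the luminescence readout, no numeric limit stated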). The following applies: at 20 µM (top of the series).
Assay [8] is described as follows: reduced SW480 viability measured with CellTiter-Glo, NPC library, primary (AID 1117343;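 active = compounds that lower viability of the colon cancer cells in the luminescence readout, with no numeric limit stated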). The following applies: CellTiter-Glo luminescence; at 20 µM (top of the series) unless noted.
Assay [9] is described as follows: NPC library primary testing for decreased DLD-1 cell viability via CellTiter-Glo (AID 1117346;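 active = compounds that lower survival of DLD-1 colon cancer cells in the luminescence readout, no cutoff given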). The following applies: DLD-1 viability, CellTiter-Glo luminescence; at 20 µM (top of the series).
Assay [10] is described as follows: EMT-state selective cytotoxicity in co-culture – imaging, PC-3E GFP, TEM4-18 mCherry, primary screen (AID 1345086;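 active = compounds killing one labelled cell type while sparing the other, by normalised counts and ratio limits, not self-fluorescent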;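 for all read-outs here: cells exposed to compound for 72 h before imaging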;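 for red/green cell ratio (normalised): normalised mesenchymal count divided by normalised epithelial count so high means epithelial killing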). The following applies: PC-3E GFP / TEM4-18 mCherry co-culture, imaging cell counts, at 1 µM; for red/green cell ratio (normalised): actives lie on both sides, counts scaled to control wells, 1 = unselective.
Assay [11] can be described thus: MELAS cybrid and Rieske KO viability enhancers – cell-based, MELAS cybrids, Rieske KO mouse fibroblasts, CellTiter-Glo, primary screen (AID 1508586;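 active = mean z-score across replicates of 1.96 or higher in either the MELAS or the Rieske mutant cell line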;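 note: z relative to plate mean and SD of compound and empty wells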). The following applies: low glucose.
The target of assay [12] is NAD(+) hydrolase SARM1 (Homo sapiens) (UniProt Q6SZW1). Kind of assay: blocking NAD cleavage by SARM1 SAM-TIR – cell lysate, NAD-Glo luminescence (AID 1508614;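 active = compound whose remaining NAD level is above about 45 nM, limit read from the data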;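 note: higher remaining NAD means stronger inhibition of SARM1 NADase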). The following applies: SAM-TIR HEK293T lysate NADase, at 1 µM, stronger effect = higher value.
NAD(+) hydrolase SARM1 (Homo sapiens), sequence (Q6SZW1 whole entry, looked up): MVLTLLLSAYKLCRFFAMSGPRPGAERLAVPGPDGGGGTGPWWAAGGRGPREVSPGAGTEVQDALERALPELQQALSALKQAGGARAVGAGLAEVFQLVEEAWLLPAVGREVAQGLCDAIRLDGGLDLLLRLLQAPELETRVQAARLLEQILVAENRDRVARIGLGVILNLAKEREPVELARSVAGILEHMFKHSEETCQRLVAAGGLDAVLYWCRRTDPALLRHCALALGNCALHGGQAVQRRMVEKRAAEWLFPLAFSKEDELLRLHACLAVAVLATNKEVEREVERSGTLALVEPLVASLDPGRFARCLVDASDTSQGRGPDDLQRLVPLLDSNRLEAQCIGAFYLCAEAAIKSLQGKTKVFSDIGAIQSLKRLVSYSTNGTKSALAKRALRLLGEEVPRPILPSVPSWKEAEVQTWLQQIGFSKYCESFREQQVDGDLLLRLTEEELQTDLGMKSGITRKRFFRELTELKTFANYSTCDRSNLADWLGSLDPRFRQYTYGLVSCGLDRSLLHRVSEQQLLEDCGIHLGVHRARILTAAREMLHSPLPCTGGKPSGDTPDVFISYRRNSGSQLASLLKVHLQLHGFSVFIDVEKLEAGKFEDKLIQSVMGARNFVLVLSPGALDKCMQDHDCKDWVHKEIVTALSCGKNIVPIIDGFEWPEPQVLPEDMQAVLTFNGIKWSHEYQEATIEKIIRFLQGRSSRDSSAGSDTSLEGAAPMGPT
Assay [13] in a line: galactose survival enhancers in mitochondrial complex I cybrids – cell-based, galactose medium, ATP luminescence, primary screen (AID 1645843;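 active = z-score of at least 1.8 in each of two replicates, scored against plate mean and spread of sample wells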;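 note: positive z means more ATP and so rescue of galactose-driven cybrid death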). The following applies: complex I mutant cybrid cells, 72 h, stronger effect = higher value.
Assay [14] can be described thus: viability loss with induced miR-34 in A549 – imaging, A549 dox-inducible miR-34, nuclei and caspase counts, primary screen (AID 1347080;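 active = compounds whose cell count with miR-34 switched on is under 0.7 times the count with it off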). The following applies: A549 miR-34 inducible, Hoechst nuclei count, 48 h.
[15] abbreviates: measured here: epithelial PC-3E GFP cell survival.
[16] abbreviates: measured here: mesenchymal TEM4-18 mCherry cell survival.
[17] abbreviates: stronger effect = lower value, cell number ratio, induced over uninduced.
Where [18] appears, read: measured here: relative caspase fold change +Dox/-Dox.
Where [19] appears, read: measured here: total cells with miR-34 induction, stronger effect = lower value.
[20] abbreviates: measured here: total cells without miR-34 induction.

Each structure is given as a SMILES string. Several values for one entry are separate records, joined by “and”; a condition that tells them apart may be missing. Equal values may be shown once. Activity calls are given as the source filed them. Cut-off read from the data, not from the text of the source, unless noted: active = parasite load remaining mostly below about 12% (no sharp cut-off); inactive = mostly above about 10%.

By viability is commonly meant a read-out of living cells in per cent, often relative to untreated cells. Turning to `C[N+](C)(C)CCCCCCCCCC[N+](C)(C)C`, the parasite load remaining in [1] is 84.1% (inactive) and 61.8% (inactive) and 73.4% (inactive). The viability in assay [1] was 80.8% and 105% and 148%. For the same molecule, the nuclear beta-catenin stimulation was -0.1% (inactive) in assay [2] (at 10 µM) and -0.9% in assay [2] (stimulation, at 2 µM). Moreover, in [3], the insulin secretion stimulation was 1.7% (inactive). In addition, in assay [4], the viability decrease is 17.6% (inactive). Moreover, the tube area decrease in assay [5] was -2.9% (inactive). The GLP1 secretion stimulation in assay [6] is 0.7% (inactive). Further, the inhibition of viability in assay [7] is 2.9% (inactive). In addition, the viability decrease (inhibition) is -8.7% (inactive) in assay [8] and -0.3% (inactive) in [9]. For the same molecule, in assay [10], the red/green cell ratio (normalised) was 0.87 (inactive). Further, the normalised cell number worked out at 1.13 in [10] (setting [15]) and 0.99 in assay [10] (setting [16]). For the same molecule, the z-score in assay [11] (MELAS cybrid survival, CellTiter-Glo 48 h, stronger effect = higher value) was -0.278 (inactive) and -0.415 (inactive) and 0.382 (inactive); in assay [11] (Rieske KO mouse fibroblast survival, CellTiter-Glo 72 h) it was -0.149 and -1.14 and 0.433; in [13], 0.27 (inactive) and 0.14 (inactive). Also, the remaining NAD in assay [12] was 10 nM (inactive).

Take `CNCc1ccccc1`: the nuclear beta-catenin stimulation in [2] (at 10 µM) is -1.9% (inactive); in assay [2] (stimulation, at 2 µM), 0.6%. In addition, the insulin secretion stimulation in [3] was -0.1% (inactive). The viability decrease in [4] is -25.9% (inactive). The tube area decrease in [5] was -5.5% (inactive). Further, the GLP1 secretion stimulation in assay [6] is -3.4% (inactive). In addition, the inhibition of viability in [7] was -14.3% (inactive). The viability decrease (inhibition) in [8] was -24.6% (inactive); in [9] it was -15.4% (inactive). Also, the red/green cell ratio (normalised) in assay [10] was 0.9 (inactive). Besides, the normalised cell number in [10] (setting [15]) was 1.18; in assay [10] (setting [16]), 1.06.

Consider `CC(=O)NCc1c(I)c(NC(C)=O)c(I)c(C(=O)O)c1I`, for which, in assay [1], the parasite load remaining was 120% (inactive) and 34.8% (inactive). Moreover, in assay [1], the viability was 74.1% and 92.4%. The nuclear beta-catenin stimulation is -1.4% (inactive) in assay [2] (at 10 µM) and -1.3% in assay [2] (stimulation, at 2 µM). In addition, the insulin secretion stimulation in assay [3] is -0.4% (inactive). The viability decrease in assay [4] is -16.4% (inactive). In addition, the tube area decrease in assay [5] was -6.1% (inactive). In addition, the GLP1 secretion stimulation in assay [6] is 0% (inactive). Besides, in assay [7], the inhibition of viability was -14.3% (inactive). Moreover, the viability decrease (inhibition) in [8] is 27.5% (inactive); in assay [9], -14.8% (inactive). Besides, the red/green cell ratio (normalised) in assay [10] is 1.24 (inactive). For the same molecule, the normalised cell number in [10] (setting [15]) came to 1.02; in [10] (setting [16]), 1.27. Further, the fold change is 0.851 (inactive) in [14] (setting [17]) and 1.88 in [14] (setting [18]). Further, the cell count in [14] (setting [19]) is 10700; in [14] (setting [20]), 12600.

For the molecule `OCCc1ccccc1`, in assay [1], the parasite load remaining was 52.9% (inactive). Besides, the viability in [1] was 121%. The nuclear beta-catenin stimulation in [2] (at 10 µM) was 4.3% (inactive); in [2] (stimulation, at 2 µM) it was -0.1%. The insulin secretion stimulation in [3] was -0.8% (inactive). Also, the viability decrease in [4] was -30.2% (inactive). Moreover, the tube area decrease in assay [5] is -4.7% (inactive). Further, the GLP1 secretion stimulation in assay [6] is -0.7% (inactive). Moreover, the inhibition of viability in assay [7] was -7.95% (inactive). The results for the viability decrease (inhibition) in [8] and in assay [9] were 11.9% (inactive) and -12.4% (inactive), respectively. Besides, the red/green cell ratio (normalised) in assay [10] was 0.97 (inactive). Also, the normalised cell number stood at 1.02 in [10] (setting [15]) and 1 in assay [10] (setting [16]). Besides, the fold change is 0.881 (inactive) in [14] (setting [17]) and 7.55 in assay [14] (setting [18]). For the same molecule, the values for the cell count in assay [14] (setting [19]) and in assay [14] (setting [20]) were 11500 and 13000, respectively. Besides, the remaining NAD in assay [12] was 10 nM (inactive).

In the case of `O=C1OC2(c3ccc(O)cc3Oc3cc(O)ccc32)c2ccccc21`, in assay [1], the parasite load remaining was 58.1% (inactive). Besides, the viability in [1] stood at 92.3%. The nuclear beta-catenin stimulation was -0.4% (inactive) in assay [2] (at 10 µM) and 3.4% in assay [2] (stimulation, at 2 µM). Further, the insulin secretion stimulation in assay [3] was 3.7% (inactive). The viability decrease in [4] is 6.1% (inactive). In assay [5], the tube area decrease is 15.8% (inactive). In assay [6], the GLP1 secretion stimulation is -2.3% (inactive). Also, the inhibition of viability in [7] is 9.8% (inactive). The viability decrease (inhibition) in [8] is 16% (inactive); in [9], -11.6% (inactive). Also, the red/green cell ratio (normalised) in [10] was 1.43 (inactive). Further, the normalised cell number in assay [10] (setting [15]) is 1.11; in [10] (setting [16]), 1.6. In addition, the fold change is 0.894 (inactive) in [14] (setting [17]) and 5.09 in assay [14] (setting [18]). For the same molecule, the results for the cell count in [14] (setting [19]) and in assay [14] (setting [20]) were 11200 and 12500, respectively. Further, the remaining NAD in assay [12] was 10 nM (inactive).
